Source: PubChem BioAssay (NCATS)
Results filed as inconclusive are left out. Activity calls are given as the source filed them. The call rests on the fitted dose curve; in most records, active means well fitted curve in the direction sought with a large enough effect; inconclusive means small, poorly fitted or top-dose-only effect, or another doubt; inactive means no such curve, though single readings can be large; an effect the other way counts as inactive or inconclusive.

Key:
[1] = Quantitative High-Throughput drug screen in 47 multiple myeloma cell lines against the NCATS MIPE library collection: VP6_DJ cell viability assay (AID 1919867); further: nearly all actives have a fitted effect of over 40% in size; further: potency means the concentration at half of the fitted maximal effect
How it was run: (§1)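 qHTS format: cells plated (500/well), pin-dosed with MIPE 4.0 compounds, kept 48 h at 37 °C. Readout was CellTiter-Glo luminescence, median RLU.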

[2] = Quantitative High-Throughput drug screen in 47 multiple myeloma cell lines against the NCATS MIPE library collection: OPM2_DSMZ cell viability assay (AID 1919872); further: nearly all actives have a fitted effect of over 30% in size; further: potency means the concentration at half of the fitted maximal effect
How it was run: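 Luminescent ATP measurement with CellTiter-Glo gives viability, scaled between DMSO-only wells (100%) and media-only wells (0%). Cells, 500 per well, faced library compounds for 48 hours at 37C.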

[3] = Quantitative High-Throughput drug screen in 47 multiple myeloma cell lines against the NCATS MIPE library collection: UTMC2_PLB cell viability assay (AID 1919868); further: nearly all actives have a fitted effect of over 55% in size; further: potency means the concentration at half of the fitted maximal effect
How it was run: as §1

[4] = Quantitative High-Throughput drug screen in 47 multiple myeloma cell lines against the NCATS MIPE library collection: PE2_PLB cell viability assay (AID 1919869); further: nearly all actives have a fitted effect of over 35% in size; further: potency means the concentration at half of the fitted maximal effect
How it was run: as §1

[5] = Quantitative High-Throughput drug screen in 47 multiple myeloma cell lines against the NCATS MIPE library collection: PCM6_Riken cell viability assay (AID 1919870); further: nearly all actives have a fitted effect of over 30% in size
How it was run: as §1

[6] = Quantitative High-Throughput drug screen in 47 multiple myeloma cell lines against the NCATS MIPE library collection: RPMI8226_ATCC cell viability assay (AID 1919871); further: nearly all actives have a fitted effect of over 30% in size
How it was run: as §1

[7] = Quantitative High-Throughput drug screen in 47 multiple myeloma cell lines against the NCATS MIPE library collection: KMS28BM_JCRB cell viability assay (AID 1919874); further: nearly all actives have a fitted effect of over 35% in size; further: potency means the concentration at half of the fitted maximal effect
How it was run: as §1

[8] = Quantitative High-Throughput drug screen in 47 multiple myeloma cell lines against the NCATS MIPE library collection: KMS11_JCRBsus cell viability assay (AID 1919873); further: nearly all actives have a fitted effect of over 50% in size; further: potency means the concentration at half of the fitted maximal effect
How it was run: as §1

[9] = biological target: Cytochrome P450 3A4 (Homo sapiens) (UniProt P08684); test: qHTS for inhibitors of CYP3A4 against the NCATS DSHEA and TCM libraries (AID 1919971);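 further: inhibition lowers luminescence from luciferin made by CYP3A4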
How it was run: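 Each CYP isoform and its pro-luciferin substrate, at isoform-specific final concentrations, were preincubated 15 min at RT with substances. NADPH regeneration solution (1x) started a 30-45 min reaction, and P450-Glo luminescence was read.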

Measured: Potency

Chain of Cytochrome P450 3A4 (Homo sapiens) (P08684 whole entry, looked up, canonical isoform): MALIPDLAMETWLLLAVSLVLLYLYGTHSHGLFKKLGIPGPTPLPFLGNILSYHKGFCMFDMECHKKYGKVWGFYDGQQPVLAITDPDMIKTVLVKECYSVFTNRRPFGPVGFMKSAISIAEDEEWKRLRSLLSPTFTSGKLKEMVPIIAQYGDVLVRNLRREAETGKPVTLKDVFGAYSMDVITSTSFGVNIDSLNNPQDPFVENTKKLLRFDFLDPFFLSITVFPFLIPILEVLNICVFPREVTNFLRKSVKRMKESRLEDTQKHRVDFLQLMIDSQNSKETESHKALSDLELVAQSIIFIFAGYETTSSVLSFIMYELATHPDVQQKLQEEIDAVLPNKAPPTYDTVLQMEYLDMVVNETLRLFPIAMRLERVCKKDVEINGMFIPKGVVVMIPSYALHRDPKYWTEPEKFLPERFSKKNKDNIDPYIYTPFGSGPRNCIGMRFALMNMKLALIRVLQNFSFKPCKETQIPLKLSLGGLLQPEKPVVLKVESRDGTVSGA

O=C(O)c1ccc(-n2nc(-c3ccccc3O)nc2-c2ccccc2O)cc1
inactive: [2]
active: [1] 16.6 µM

N[C@@H](C(=O)N[C@@H]1C(=O)N2C(C(=O)O)=C(Cl)CS[C@H]12)c1ccccc1
inactive: [3] | [4] | [5] | [6] | [2]

CCCCCCNC(=O)n1cc(F)c(=O)[nH]c1=O
inactive: [4] | [2] | [7]
active: [1] 5.26 µM

CC(=O)[C@H]1CC[C@H]2[C@@H]3CCC4=CC(=O)CC[C@]4(C)[C@H]3CC[C@]12C
active: [1] 7.43 µM | [8] 18.7 µM | [7] 16.6 µM

CCN[C@H]1C[C@H](C)S(=O)(=O)c2sc(S(N)(=O)=O)cc21
inactive: [4] | [2] | [8] | [7]

COc1cc2ncnc(Nc3cccc(Cl)c3)c2cc1OC
active: [8] 18.7 µM
inactive: [3] | [2]

NC(=O)c1ccc2[nH]ccc2c1
inactive: [1] | [4] | [2] | [8] | [7]

CC1(C)[C@H](C(=O)O)N2C(=O)C[C@H]2S1(=O)=O
not listed: [3] | [5] | [9]
inactive: all other assays above

Cc1cccc(N(C)C(=S)Oc2ccc3ccccc3c2)c1
inactive: [3] | [4] | [2] | [7]

CC(=O)CC(c1ccccc1)c1c(O)c2ccccc2oc1=O (stereo unspecified)
inactive: [1] | [4] | [6] | [8] | [7]

NC(=O)c1cccc(N)c1
active: [1] 8.33 µM
inactive: [4] | [5] | [6] | [2] | [8]

Clc1ccccc1CN1CCc2sccc2C1
inactive: [6]

CC1=NN(c2ccccc2)C(=O)C1
inactive: [4] | [5] | [2] | [8] | [7]

CC(C)(C)C(=O)OCOP(=O)(COCCn1cnc2c(N)ncnc21)OCOC(=O)C(C)(C)C
active: [1] 1.05 µM | [3] 0.526 µM | [4] 0.187 µM | [2] 23.5 µM | [8] 23.5 µM | [7] 11.8 µM

CN(Cc1cc(Br)cc(Br)c1N)C1CCCCC1
inactive: [3] | [2] | [8]

CCOC(=O)c1ccc(C#Cc2ccc3c(c2)C(C)(C)CCS3)nc1
inactive: [4] | [2] | [7]

O=S(=O)(c1cccc2cnccc12)N1CCCNCC1
active: [1] 18.7 µM
inactive: [6] | [2] | [8]

CC(C)OC(=O)OCOP(=O)(CO[C@H](C)Cn1cnc2c(N)ncnc21)OCOC(=O)OC(C)C
inactive: [2] | [8]
active: [7] 14.8 µM

O=C(O)c1cccnc1
inactive: [4] | [6] | [2] | [9]
active: [1] 16.6 µM

S=P(N1CC1)(N1CC1)N1CC1
not listed: [1] | [3] | [9]
inactive: all other assays above

Nc1[nH]c(=O)ncc1F
inactive: [3] | [4] | [2] | [8] | [7]
active: [1] 20.9 µM

CC[C@H](C)C(=O)O[C@H]1C[C@@H](C)C=C2C=C[C@H](C)[C@H](CC[C@@H]3C[C@@H](O)CC(=O)O3)[C@H]21
active: [8] 20.9 µM | [7] 23.5 µM

Cc1cc(NS(=O)(=O)c2ccc(N)cc2)no1
inactive: [1] | [4] | [2] | [8] | [7]

CC(C)Cn1cnc2c(N)nc3ccccc3c21
active: [7] 14.8 µM
inactive: [1] | [4] | [2]

Cn1c(=O)c2c(ncn2CC(O)CO)n(C)c1=O (stereo unspecified)
inactive: [4] | [6] | [2] | [8] | [7]

CC(C)NCC(O)c1ccc(NS(C)(=O)=O)cc1 (stereo unspecified)
not listed: [1] | [6] | [9]
inactive: all other assays above
